Laboratory results as given in PubChem BioAssay AID1159580 (chemical genetic matrix, 2015).
Hit rate of the full screen: of about 5,500 compounds, about 2,000 (36%) were called active. Not shown: some 18% with an inconclusive outcome. No stated cut-off is given here; in the data, active means normalized growth mostly below about 0.91 (no sharp cut-off); inconclusive means no clear call, values can overlap the other calls; inactive means mostly above about 0.92. The list shows a part of the results.

Test: chemical genetic growth profiling, strain panel (AID 1159580);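 further: tested at 20 µM; growth read once vehicle control cultures reached saturation at 30 °C; 1 = growth at the plate median or of vehicle wells; lower values mean less growth of the strain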
Settings: S. cerevisiae deletion strains, growth OD

Measured: normalized growth

CC(=O)O[C@@H]1CC2C(C)(C)[C@H](O)CC[C@]2(C)C2CC[C@@]3(C)[C@H](c4ccoc4)OC(=O)[C@H]4O[C@]43[C@@]21C (stereo partly specified)
inactive: locus YAL013W, strain DEP1, active compounds read low 1.01 | locus YBR021W, strain FUR4, active compounds read low 0.971 | locus YBR229C, strain ROT2, active compounds read low 0.996 | locus YCL029C, strain bik1, active compounds read low 0.997 | locus YDL035C, strain GPR1, active compounds read low 0.983 | locus YDL074C, strain BRE1, active compounds read low 0.994 | locus YDL101C, strain DUN1, active compounds read low 1.02 | locus YDL134C, strain PPH21, active compounds read low 0.982 | locus YDL185W, strain tfp1, active compounds read low 1.02 | locus YDL192W, strain arf1, active compounds read low 0.999 | locus YDR101C, strain arx1, active compounds read low 0.993 | locus YDR150W, strain NUM1, active compounds read low 1 | locus YDR162C, strain NBP2, active compounds read low 1.01 | locus YDR318W, strain mcm21, active compounds read low 1.02 | locus YDR388W, active compounds read low 1.01 | locus YDR502C, strain sam2, active compounds read low 1.02 | locus YEL061C, strain CIN8, active compounds read low 1.01 | locus YER110C, active compounds read low 1.03 | locus YER155C, strain BEM2, active compounds read low 1.01 | locus YER167W, strain BCK2, active compounds read low 1.01 | locus YGL078C, strain dbp3, active compounds read low 1.04 | locus YGL086W, strain mad1, active compounds read low 1.02 | locus YGL248W, strain PDE1, active compounds read low 1.02 | locus YGR078C, strain PAC10, active compounds read low 1.05 | locus YGR135W, strain pre9, active compounds read low 1.06 | locus YGR252W, strain gcn5, active compounds read low 1.03 | locus YHR030C, strain SLT2, active compounds read low 1.01 | locus YHR079C, strain IRE1 (second series), active compounds read low 1.01 | locus YHR094C, strain hxt1, active compounds read low 1.01 | locus YHR129C, strain ARP1, active compounds read low 1 | locus YHR200W, strain rpn10, active compounds read low 1.01 | locus YIL066C, strain RNR3, active compounds read low 0.984 | locus YIL073C, strain SPO22, active compounds read low 1.03 | locus YIL125W, strain kgd1, active compounds read low 1.01 | locus YIR030C, strain dcg1, active compounds read low 1.01 | locus YJL095W, strain BCK1, active compounds read low 1.03 | locus YJL134W, strain LCB3, active compounds read low 1.01 | locus YJL168C, strain set2, active compounds read low 1.02 | locus YJL187C, strain SWE1 (second series), active compounds read low 1.03 | locus YKL009W, strain mrt4, active compounds read low 0.996 | locus YKL068W, active compounds read low 0.996 | locus YKL085W, strain MDH1 (second series), active compounds read low 1.01 | locus YKL085W, strain MDH1, active compounds read low 1.01 | locus YKR001C, strain vps1, active compounds read low 1.01 | locus YLR039C, strain RIC1, active compounds read low 1.07 | locus YLR058C, strain SHM2, active compounds read low 1.01 | locus YLR102C, strain apc9, active compounds read low 1.01 | locus YLR262C, strain YPT6, active compounds read low 1.13 | locus YLR268W, strain sec22, active compounds read low 0.975 | locus YLR342W, strain FKS1 (second series), active compounds read low 1.02 | locus YLR371W, strain rom2, active compounds read low 1.01 | locus YLR418C, strain cdc73, active compounds read low 1.02 | locus YML016C, strain PPZ1, active compounds read low 1.01 | locus YML032C, strain rad52, active compounds read low 0.978 | locus YML124C, strain tub3, active compounds read low 1.02 | locus YMR078C, strain ctf18, active compounds read low 1.01 | locus YMR223W, strain ubp8, active compounds read low 1 | locus YMR307W, strain GAS1, active compounds read low 1.09 | locus YNL067W, strain RPL9B, active compounds read low 1.04 | locus YNL153C, strain GIM3, active compounds read low 1.04 | locus YNL233W, strain BNI4, active compounds read low 1.02 | locus YNL250W, strain rad50, active compounds read low 1.04 | locus YNL271C, strain bni1, active compounds read low 1.03 | locus YNL298W, strain CLA4, active compounds read low 1.01 | locus YNL307C, strain MCK1, active compounds read low 1.02 | locus YNR052C, strain pop2, active compounds read low 1.04 | locus YOL006C, strain TOP1, active compounds read low 1.01 | locus YOL012C, strain htz1 0.714 | locus YOL147C, strain pex11, active compounds read low 1.01 | locus YOR061W, strain CKA2, active compounds read low 1 | locus YOR069W, strain VPS5, active compounds read low 1.01 | locus YOR136W, strain idh2, active compounds read low 1.01 | locus YOR144C, strain elg1, active compounds read low 1.01 | locus YOR184W, strain ser1, active compounds read low 0.993 | locus YOR316C, strain cot1, active compounds read low 1.02 | locus YPL241C, strain CIN2, active compounds read low 1.01 | locus YPR119W, strain clb2, active compounds read low 1.01 | locus YPR141C, strain kar3, active compounds read low 1 | locus YPR163C, strain tif3, active compounds read low 1.02 | locus YPR167C, strain met16, active compounds read low 1.02 | strain wtn01, active compounds read low 0.984
